PubChem BioAssay AID1745848 (National Center for Advancing Translational Sciences (NCATS), 2022)
The campaign covered roughly 2,100 compounds. About 940 (45%) were called active. Inconclusive results (about 48%) are left out. The call rests on the fitted dose curve; in most records, active means well fitted inhibition curve with a large enough effect; inconclusive means small, poorly fitted or top-dose-only effect; inactive means no such curve, though single readings can be large or run the other way. So high a share suggests a set chosen from earlier hits. The list shows a part of the results.

assay: Confirmatory qHTS for Inhibitors of ATXN expression; conditions: ATXN2-luciferase reporter cells, luminescence, 24 h; series mostly up to 57.5 µM; further: nearly all actives have a fitted effect of over 65% in size
Description: PI: Daniel Scoles Ph.D. University of Utah School of Medicine, Salt Lake City, Utah MLPCN Grant: NS073009 Spinocerebellar ataxia type 2 (SCA2) is a multisystem neurodegenerative disease caused by a dominantly acting mutation leading to expansion of a polyQ domain in the ataxin-2 protein (ATXN2). SCA2 patients develop progressive ataxia and later lose function in other neuronal systems. Prominent parkinsonian signs develop in some patients. Like many neurodegenerative disorders, no symptomatic or disease-modifying treatments are known. The primary objective of the proposed research is to identify compounds inhibiting ATXN2 expression and to test them for efficacy in SCA2 mouse models. We have developed a cell-based assay paired with an in vivo mouse model using identical luciferase expression constructs. This approach takes advantage of an ATXN2-luciferase transgene, with the luciferase gene flanked by the upstream and downstream portions of the ATXN2 gene. Here we describe a 5-7 dose quantitative high thoroughput screen (qHTS) for compounds lowering ATXN2 expression. We screened the NIH Molecular Libraries Small Molecule Repository (MLSMR) and NCGC's mechanistically annotated (MIPE) and drug repurposing (NPC) collections of compounds for lowering expression of an ATXN2-luciferase reporter in HEK-293 cells. The assay is a multiplexed cell viability assay to ensure target reduction in the absence of cytotoxicity. Secondary qHTS assays included a CMV-luciferase reporter expressed in HEK-293 cells as well as a biochemical assay using recombinant luciferase to detect inhibitors of the reporter enzyme. Compounds that inhibit ATXN2 expression but is not cytotoxic were selected for confirmatory and secondary screens.
PROTOCOL TABLE (as described by Inglese J, Shamu CE and Guy RK. 2007) SEQUENCE No. (e.g., 1, 2, 3, etc.); PARAMETER (e.g., Cells, Incubation, Reagent, etc.); VALUE; DESCRIPTION. 1; Cells; 4 uL; white, solid bottom, 1536-well Greiner assay plate. 2; Incubation; 2 hr; 37 degree C in 5% humidified CO2. 3; Compounds; 23 nL; Kalypsis pintool (Wako USA) equipped with a 1536-well pin head. 4; Incubation; 24 hr; 37 degree C in 5% humidified CO2. 5; Reagent; 1 uL; Gly-Phe-7-Amino-4-trifluoromethylcoumarin. 6; Incubation; 30 min; 37 degree C in 5% humidified CO2. 7; Detection; Fluorescence; ViewLux plate reader (PerkinElmer). 8; Reagent; 3 uL; SteadyGlo luciferase solution (Promega). 9; Incubation; 5 min; room temperature. 10; Detection; Luminescence; ViewLux plate reader (PerkinElmer). NOTES (numbers refer to Sequence numbers above) 1. […] expressing ATXN2-luciferase reporter were suspended in phenol-red free DMEM and dispensed in assay plates using a Multidrop Combi dispenser (Thermo Fisher Scientific). Wells containing medium only were plated on each plate, and values were used to normalize (100% inhibition) in the luciferase and CellTiter-Fluor assays. 2. Assay plates were incubated. Evaporation was prevented by covering assay plates with metal lids containing holes to allow gas diffusion. 3. Compounds were added in a dose response manner with the final concentrations of 57, 11.4, 2.28, 0.46, 0.091, 0.018, 0.0037 uM. Vehicle-only plates, with DMSO being pin-transferred to columns 5-48, were inserted uniformly at the beginning and the end of each library to monitor and record any shifts in assay performance. 5. 125 uM Gly-Phe-7-Amino-4-trifluoromethylcoumarin (MP Biomedicals) working concentration was used at a final concentration of 25 uM. 7. To assess cell viability; the assay plates were read using the ViewLux high-throughput CCD imager (PerkinElmer), wherein single end-point fluorescence measurement was acquired (excitation 405/10; emission 540/25 nm). 8. Detection reagent SteadyGlo Luciferase (Promega) was added to the assay plate. 10. Luminescence is then measured on the ViewLux imager equipped with a clear emission filter using a 2 sec exposure. […]
Potency means the concentration at half of the fitted maximal effect.

Compound	Potency
O=C(NN=Cc1ccc(N(CCCl)CCCl)cc1)c1cc(=O)[nH]c(=O)[nH]1	3.16 µM (active)
COc1ccc(N=Cc2c(O)n(-c3ccc(C)cc3)c(=O)[nH]c2=O)cc1	inactive
COC1C(O)C(C)OC(OC2CCC3(C)C(CCC4C3C(O)CC3(C)C(C5=CC(=O)OC5)CCC43O)C2)C1O (stereo not given)	0.316 µM (active)
CN1CN(c2ccccc2)C2(CCN(CCCSc3ccccc3NC(=O)/C=C/c3ccccc3)CC2)C1=O	28.2 µM (active)
COc1cccc2c1C(=O)c1c(O)c3c(c(O)c1C2=O)CC(O)(C(C)=NO)CC3OC1CC(N)C(O)C(C)O1 (stereo not given)	0.708 µM (active)
Clc1ccc2[nH]c3c(c2c1)CCNC3	3.16 µM (active)
CCC1(OC(=O)CN)C(=O)OCc2c1cc1n(c2=O)Cc2cc3ccccc3nc2-1 (stereo not given)	0.0398 µM (active)
C[C@]12CC[C@H](O)C[C@H]1CC[C@@H]1C2CC[C@]2(C)[C@@H](C3=CC(=O)OC3)[C@@H](O)C[C@]12O (stereo not given in full)	0.355 µM (active)
CC[C@@]1(O)C(=O)OCc2c1cc1n(c2=O)Cc2cc3c(NC(=O)CN)cccc3nc2-1	0.112 µM (active)
CC12CCC(O)CC1CCC1C2CCC2(C)C(C3=CC(=O)OC3)C(O)CC12O (stereo not given)	3.16 µM (active)
COc1ccc(C[C@H]2NC[C@H](O)[C@H]2OC(C)=O)cc1	0.0282 µM (active)
COc1cc(C(=O)NN=Cc2ccc(N(CCCl)CCCl)cc2)cc(OC)c1OC	8.91 µM (active)
Cc1cc(N(CCCl)CCCl)ccc1C=NNC(=O)c1cccnc1	1.58 µM (active)
CC(C)(C)n1nnnc1C(CCc1ccccc1)N1CCC(n2c(=O)[nH]c3ccccc32)CC1 (stereo not given)	28.2 µM (active)
CCCCC(=O)N/N=C/c1c(O)n(CCC2=CCCCC2)c(=O)[nH]c1=O	15.8 µM (active)
O=[N+]([O-])c1oc2ccc3ccccc3c2c1CCO	14.1 µM (active)
CC1OC(OC2C(O)CC(OC3C(O)CC(OC4CCC5(C)C(CCC6C5CCC5(C)C(C7=CC(=O)OC7)C(O)CC65O)C4)OC3C)OC2C)CC(O)C1O (stereo not given)	0.316 µM (active)
CCC1CN2CCc3cc(OC)c(OC)cc3C2CC1CC1NCCc2c1[nH]c1ccc(O)cc21 (stereo not given)	0.0398 µM (active)

Compound	Potency
CSCCC(c1nnnn1-c1c(C)cccc1C)N1CCC2(CC1)C(=O)NCN2c1ccccc1 (stereo not given)	35.5 µM (active)
CCC(C)(O)C(=O)OC1C(=O)OC2CC3C(C)=CC(=O)C(O)C3(C)C3C4(O)OCC23C1C(C)C4O (stereo not given)	0.251 µM (active)
Oc1c(Cl)cccc1Cc1cc(Cl)cc(Cl)c1O	15.8 µM (active)
CC(=O)OC1CC2(O)C3CCC4CC(O)CCC4(C)C3CCC2(C)C1C1=CC(=O)OC1 (stereo not given)	0.316 µM (active)
CCCCCCC(=O)N/N=C/c1c(O)n(CCCC)c(=S)[nH]c1=O	15.8 µM (active)
Cc1ccc(N2C(=O)NC(=O)/C(=C\c3cc(C)n(-c4sc5c(c4C#N)CCCC5)c3C)C2=O)cc1	10 µM (active)
CC(C)c1oc(=O)cc2c1[C@@H](O)[C@H]1OC(=O)[C@@]3(C)CC[C@@H](O)[C@@]2(C)C13 (stereo not given in full)	3.16 µM (active)
CCCCCCC(=O)N/N=C/c1c(O)n(CCc2ccccc2)c(=O)[nH]c1=O	12.6 µM (active)
COC(=O)c1nc(-c2ccc3c(n2)C(=O)C(N)=C(OC)C3=O)c(N)c(-c2ccc(OC)c(OC)c2O)c1C	14.1 µM (active)
N#Cc1ncc(N=Cc2ccc(N(CCCl)CCCl)cc2)s1	2 µM (active)
Cc1ccc(/C=C2\C(=O)NC(=S)N(c3ccccc3F)C2=O)s1	3.16 µM (active)
C[C@@H]1O[C@@H](O[C@@H]2C=C3CC[C@@H]4C(CC[C@]5(C)[C@@H](c6ccc(=O)oc6)CC[C@]45O)[C@@]3(C)CC2)[C@H](O)[C@H](O)[C@H]1O (stereo not given in full)	0.112 µM (active)
CCC(C)N1C(=O)/C(=C\c2cnc(N(C)C)nc2)C(=O)NC1=S (stereo not given)	inactive
COc1ccc(CC2NCC(O)C2OC(C)=O)cc1 (stereo not given)	0.224 µM (active)
COc1ccc(CC2C(=O)NC(C)C(=O)N(C)C3C(=O)N(C)C(Cc4ccc(O)c(c4)Oc4ccc(cc4)C3O)C(=O)NC(C)C(=O)NC(C)C(=O)N2C)cc1 (stereo not given)	0.316 µM (active)
O=c1[nH]c2ccccc2n1C1CCN(C(CCc2ccccc2)c2nnnn2C2CCCC2)CC1 (stereo not given)	22.4 µM (active)
Cc1ccc(N2C(=O)NC(=O)/C(=C/C=C/c3ccco3)C2=O)cc1	2.82 µM (active)
